Measurements from paper PMC5540273 (PLoS ONE, 2017).
Read-outs that look alike come from different tables or passages of the source.

Legend:
FYN = settings: concentration: 1 μM,replicates: in singlicate; n = 1
GAK = settings: concentration: 1 μM,replicates: in singlicate; n = 1
GCN2(Kin.Dom.2,S808G) = system: T1, GCN2(Kin.Dom.2,S808G); settings: concentration: 1 μM,replicates: in singlicate; n = 1
T1 construct: gene EIF2AK4

GRK1 = settings: concentration: 1 μM,replicates: in singlicate; n = 1
GRK2 = system: T2, GRK2; settings: concentration: 1 μM,replicates: in singlicate; n = 1
T2 construct: gene ADRBK1

GRK3 = system: T3, GRK3; settings: concentration: 1 μM,replicates: in singlicate; n = 1
T3 construct: gene ADRBK2

GRK4 = settings: concentration: 1 μM,replicates: in singlicate; n = 1
GRK7 = settings: concentration: 1 μM,replicates: in singlicate; n = 1
GSK3A = settings: concentration: 1 μM,replicates: in singlicate; n = 1
GSK3B = settings: n = 1
HASPIN = system: T4, HASPIN; settings: concentration: 1 μM,replicates: in singlicate; n = 1
T4 construct: gene GSG2

HCK = settings: concentration: 1 μM,replicates: in singlicate; n = 1
HIPK1 = settings: concentration: 1 μM,replicates: in singlicate; n = 1
HIPK2 = settings: concentration: 1 μM,replicates: in singlicate; n = 1
HIPK3 = settings: concentration: 1 μM,replicates: in singlicate; n = 1
HIPK4 = settings: concentration: 1 μM,replicates: in singlicate; n = 1
HPK1 = settings: concentration: 1 μM,replicates: in singlicate; n = 1
HUNK = settings: concentration: 1 μM,replicates: in singlicate; n = 1
ICK = settings: concentration: 1 μM,replicates: in singlicate; n = 1
IGF1R = settings: concentration: 1 μM,replicates: in singlicate; n = 1
[1] = concentration: 1 μM,replicates: in singlicate
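Note: KINOMEscan kinase panel screen.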

CC(=O)c1c(-c2ccncc2)[nH]c(-c2ccncc2)c1C [GW493036]
%Inh (FYN): 37%
%Inh (GAK): 27%
%Inh (GCN2(Kin.Dom.2,S808G)): 0%
%Inh (GRK1): 0%
%Inh (GRK2): 0%
%Inh (GRK3): 66%
%Inh (GRK4): 0%
%Inh (GRK7): 0%
%Inh (GSK3A): 81%
%Inh (GSK3B; [1]): 58%
%Inh (HASPIN): 85%
%Inh (HCK): 0%
%Inh (HIPK1): 53%
%Inh (HIPK2): 0%
%Inh (HIPK3): 65%
%Inh (HIPK4): 86%
%Inh (HPK1): 11%
%Inh (HUNK): 26%
%Inh (ICK): 18%
%Inh (IGF1R): 0%

NC(=O)Nc1sc(-c2ccc(F)cc2)cc1C(N)=O [GW789449]
%Inh (FYN): 20%
%Inh (GAK): 37%
%Inh (GCN2(Kin.Dom.2,S808G)): 34%
%Inh (GRK1): 12%
%Inh (GRK2): 0%
%Inh (GRK3): 0%
%Inh (GRK4): 87%
%Inh (GRK7): 26%
%Inh (GSK3A): 0%
%Inh (GSK3B; [1]): 17%
%Inh (HASPIN): 3%
%Inh (HCK): 47%
%Inh (HIPK1): 40%
%Inh (HIPK2): 34%
%Inh (HIPK3): 31%
%Inh (HIPK4): 2%
%Inh (HPK1): 48%
%Inh (HUNK): 0%
%Inh (ICK): 15%
%Inh (IGF1R): 2%

OCCn1cc(-c2cnc3nnn(Cc4ccc5ncccc5c4)c3n2)cn1
%Inh (FYN): 0%
%Inh (GAK): 6%
%Inh (GCN2(Kin.Dom.2,S808G)): 0%
%Inh (GRK1): 3%
%Inh (GRK2): 0%
%Inh (GRK3): 1%
%Inh (GRK4): 0%
%Inh (GRK7): 0%
%Inh (GSK3A): 0%
%Inh (GSK3B; [1]): 0%
%Inh (HASPIN): 0%
%Inh (HCK): 25%
%Inh (HIPK1): 6%
%Inh (HIPK2): 0%
%Inh (HIPK3): 0%
%Inh (HIPK4): 3%
%Inh (HPK1): 0%
%Inh (HUNK): 0%
%Inh (ICK): 0%
%Inh (IGF1R): 0%

Cn1ccc2ncnc(Oc3ccc(NC(=O)Nc4cccc(C(F)(F)F)c4)c(Cl)c3)c21
%Inh (FYN): 0%
%Inh (GAK): 1%
%Inh (GCN2(Kin.Dom.2,S808G)): 21%
%Inh (GRK1): 32%
%Inh (GRK2): 0%
%Inh (GRK3): 0%
%Inh (GRK4): 0%
%Inh (GRK7): 0%
%Inh (GSK3A): 28%
%Inh (GSK3B; [1]): 0%
%Inh (HASPIN): 0%
%Inh (HCK): 47%
%Inh (HIPK1): 26%
%Inh (HIPK2): 15%
%Inh (HIPK3): 0%
%Inh (HIPK4): 17%
%Inh (HPK1): 39%
%Inh (HUNK): 2%
%Inh (ICK): 0%
%Inh (IGF1R): 0%

CC(C)S(=O)(=O)N1CCN(Cc2ccc3c(c2)nc(NC(=O)c2ccsc2)n3C[C@H](O)c2ccccc2)CC1 [GW635815]
%Inh (FYN): 73%
%Inh (GAK): 0%
%Inh (GCN2(Kin.Dom.2,S808G)): 10%
%Inh (GRK1): 35%
%Inh (GRK2): 0%
%Inh (GRK3): 8%
%Inh (GRK4): 7%
%Inh (GRK7): 10%
%Inh (GSK3A): 2%
%Inh (GSK3B; [1]): 0%
%Inh (HASPIN): 17%
%Inh (HCK): 37%
%Inh (HIPK1): 34%
%Inh (HIPK2): 20%
%Inh (HIPK3): 1%
%Inh (HIPK4): 0%
%Inh (HPK1): 39%
%Inh (HUNK): 0%
%Inh (ICK): 0%
%Inh (IGF1R): 29%

Cc1cccc(-c2nc(Nc3ccncc3)c3sccc3n2)n1 [GW869641]
%Inh (FYN): 0%
%Inh (GAK): 13%
%Inh (GCN2(Kin.Dom.2,S808G)): 5%
%Inh (GRK1): 0%
%Inh (GRK2): 17%
%Inh (GRK3): 11%
%Inh (GRK4): 15%
%Inh (GRK7): 42%
%Inh (GSK3A): 0%
%Inh (GSK3B; [1]): 40%
%Inh (HASPIN): 44%
%Inh (HCK): 25%
%Inh (HIPK1): 21%
%Inh (HIPK2): 13%
%Inh (HIPK3): 37%
%Inh (HIPK4): 13%
%Inh (HPK1): 16%
%Inh (HUNK): 20%
%Inh (ICK): 32%
%Inh (IGF1R): 8%

CCN1CCN(CCCC(=O)Nc2n[nH]c3nc(-c4ccc(O)cc4)c(Br)cc23)CC1 [SB-731579]
%Inh (FYN): 4%
%Inh (GAK): 0%
%Inh (GCN2(Kin.Dom.2,S808G)): 0%
%Inh (GRK1): 0%
%Inh (GRK2): 0%
%Inh (GRK3): 25%
%Inh (GRK4): 21%
%Inh (GRK7): 0%
%Inh (GSK3A): 99.5%
%Inh (GSK3B; 1 µM): 98.5%
%Inh (HASPIN): 0%
%Inh (HCK): 0%
%Inh (HIPK1): 75%
%Inh (HIPK2): 57%
%Inh (HIPK3): 0%
%Inh (HIPK4): 0%
%Inh (HPK1): 8%
%Inh (HUNK): 0%
%Inh (ICK): 93.3%
%Inh (IGF1R): 0%

COc1cc2c(Nc3ccc(NC(=O)c4ccccc4)cc3)ncnc2cc1OCCCN1CCOCC1 [GSK301329]
%Inh (FYN): 49%
%Inh (GAK): 0%
%Inh (GCN2(Kin.Dom.2,S808G)): 4%
%Inh (GRK1): 10%
%Inh (GRK2): 0%
%Inh (GRK3): 0%
%Inh (GRK4): 12%
%Inh (GRK7): 0%
%Inh (GSK3A): 0%
%Inh (GSK3B; [1]): 11%
%Inh (HASPIN): 0%
%Inh (HCK): 0%
%Inh (HIPK1): 15%
%Inh (HIPK2): 0%
%Inh (HIPK3): 3%
%Inh (HIPK4): 79%
%Inh (HPK1): 15%
%Inh (HUNK): 0%
%Inh (ICK): 2%
%Inh (IGF1R): 15%

Cc1cccc2c(-c3ccncc3)c(-c3ccc(F)cc3)nn12.Cl [GW461487]
%Inh (FYN): 4%
%Inh (GAK): 67%
%Inh (GCN2(Kin.Dom.2,S808G)): 1%
%Inh (GRK1): 0%
%Inh (GRK2): 0%
%Inh (GRK3): 21%
%Inh (GRK4): 100%
%Inh (GRK7): 0%
%Inh (GSK3A): 12%
%Inh (GSK3B; [1]): 10%
%Inh (HASPIN): 2%
%Inh (HCK): 0%
%Inh (HIPK1): 0%
%Inh (HIPK2): 0%
%Inh (HIPK3): 19%
%Inh (HIPK4): 0%
%Inh (HPK1): 28%
%Inh (HUNK): 5%
%Inh (ICK): 0%
%Inh (IGF1R): 0%

COc1cccc(C2=C(Nc3cccc(Cl)c3)C(=O)NC2=O)c1 [SB-341556]
%Inh (FYN): 25%
%Inh (GAK): 12%
%Inh (GCN2(Kin.Dom.2,S808G)): 0%
%Inh (GRK1): 27%
%Inh (GRK2): 0%
%Inh (GRK3): 22%
%Inh (GRK4): 27%
%Inh (GRK7): 0%
%Inh (GSK3A): 70%
%Inh (GSK3B; 1 µM): 35%
%Inh (HASPIN): 0%
%Inh (HCK): 0%
%Inh (HIPK1): 19%
%Inh (HIPK2): 0%
%Inh (HIPK3): 33%
%Inh (HIPK4): 0%
%Inh (HPK1): 47%
%Inh (HUNK): 0%
%Inh (ICK): 33%
%Inh (IGF1R): 7%
